Among the data in PubChem BioAssay AID2314 (National Center for Advancing Translational Sciences (NCATS), 2010) are max response values, retold here.

The whole screen tested about 300,000 compounds, of which about 37,000 (12%) were called active. The sample holds actives, similar compounds and a random draw of the others, so the mix is not that of the screen. A number with no mark means an inactive call. Cut-off read from the data, not from the text of the source: active = max response mostly above about 13% (no sharp cut-off); inactive = mostly below about 14%.

This experiment can be described thus: Cycloheximide Counterscreen for Small Molecule Inhibitors of Shiga Toxin. Note: read at 38.3 µM for the half of the compounds with a filed dose; 0% is about no effect. To be noted: cell reporter, cycloheximide protein synthesis inhibition counterscreen; active compounds read high.
Take `CN(C)c1ccc(Nc2c3c4c(cccc4n(C)c2=O)C(=O)c2ccccc2-3)cc1`: the max response is 3.88%.

With `c1ccc(-c2cn3cccnc3n2)cc1`, the max response was 15.7% (active).

For the molecule `COC(=O)C1=CN(c2ccc(F)c(F)c2)C=C(C(=O)OC)C1c1ccc([N+](=O)[O-])cc1`, the max response is 4.1%.

With `O=C(NCCCO)c1cc2c([nH]c3ccccc32)c(-c2ccc(F)cc2)n1`, the max response was 1.63%.

For the molecule `Cc1ccc(OCCCC(=O)Nc2ccc(S(=O)(=O)Nc3cc(C)nc(C)n3)cc2)cc1`, the max response was -2.32%.

Take `COC(=O)c1ccc(OC(=O)c2cnccn2)cc1`: the max response was -7.13%.

Consider `O=C(COc1ncnc2c(Cl)cc(Cl)cc12)N1CCN(S(=O)(=O)c2ccccc2)CC1`, for which the max response is 4.8%.

In the case of `O=c1ccc2cc(S(=O)(=O)NCCCc3ccccc3)ccc2[nH]1`, the max response is 0.781%.

Take `Cc1ccc(CCNC(=O)c2ccc3nc4ccccc4c(=O)n3c2)cc1`: the max response is 4.5%.

Turning to `C=CCOc1ccc(/C=C/C(=O)OCC(=O)NC2CCCCCC2)cc1`, the max response was -2.39%.

As to `COc1ccc(NC(=O)CN2C(=O)CSC2=O)cc1`, the max response is -1.12%.

Consider `O=c1c2ccccc2nc(/C=C/c2ccco2)n1-c1ccccc1O`, for which the max response was 24.2% (active).

For `Oc1ccc(Br)cc1/C=N/Nc1ccccn1`, the max response is 41.6% (active).

For the molecule `O=C(O)c1ccc(/C=N/NC(=O)c2ccc(Br)cc2)cc1`, the max response was -2.33%.

Consider `CCOC(=O)c1c(C(C#N)C#N)cc(C)nc1C`, for which the max response was 1.41%.

In the case of `CCCCN(CC)C(=S)Nc1ccc2nc3n(c(=O)c2c1)CCCCC3`, the max response was -3.24%.

In the case of `Cc1ccc(N(CC(=O)Nc2cc(C)cc(C)c2)S(=O)(=O)c2cccc3nonc23)cc1`, the max response is -2.6%.

Take `CCOc1ccc(N/C(N)=N/c2nc(C)c(C)c(=O)[nH]2)cc1`: the max response is 0.863%.

For the molecule `Cc1noc(C)c1/C=N/Nc1ccc2ccccc2n1`, the max response was 39.1% (active).

Regarding `Cc1nn(CC(=O)NCC2CCCO2)c(=O)c2cc3ccccc3n12` (stereo not drawn), the max response was 3.06%.

For `Cc1cc(C)n2nc(C(=O)N(C)C(c3ccccc3)c3ccccc3)nc2n1`, the max response is -3.94%.

In the case of `CC1CCN(C(=S)NC2CC3CCC2C3)CC1` (stereo not drawn), the max response was -2.5%.

In the case of `O=C(CSc1ccccc1)Nc1cc(Cl)ccc1Oc1ccccc1`, the max response is -2.3%.

For `COCCNC(=O)COc1ccc(N(C)S(=O)(=O)c2ccc3ccccc3c2)cc1`, the max response is -5.19%.

`Cc1ccccc1C(=O)NC(=S)NC1CC1`: the max response is 19.1% (active).

With `O=C(N/N=C/c1cccc(OCc2ccccc2)c1)c1ccc(Br)o1`, the max response was 47.1% (active).

On to `CCn1cc(CCC(=O)NCc2ccc(F)cc2)c2ccccc21`, for which the max response was 5.51%.

Consider `CCCn1nc(NS(=O)(=O)c2ccc(F)cc2)c2cc3ccccc3nc21`, for which the max response is -11.4%.

For the molecule `O=C(O)CSCc1nc2ccccc2s1`, the max response is 27.6% (active).

Take `O=C(Nc1ccc(Cl)cn1)Nc1cccs1`: the max response was 47.7% (active).

In the case of `CC(C)NC(=O)C(c1ccc(F)cc1)N(C(=O)CCC(=O)Nc1ccccn1)c1ccccc1F` (stereo not drawn), the max response is -2.11%.

With `Cc1cc(Cl)c2oc(C(=O)NC(C)c3ccncn3)c(C)c2c1` (stereo not drawn), the max response was 6.71%.

As for `Cc1cc(C)nc(N/N=C/c2ccc([N+](=O)[O-])o2)n1`, the max response was 0.645%.

`O=C(CSc1nc(-c2ccccc2)cs1)Nc1cccc([N+](=O)[O-])c1`: the max response was 39.4% (active).

On to `O=[N+]([O-])c1ccc(N(CCO)Cc2ccccc2)c([N+](=O)[O-])c1`, for which the max response is -2.22%.

Take `O=C(c1cc(-c2cccs2)on1)N1CCCCC1`: the max response is 50.6% (active).

With `Cc1ccc(SCCC(=O)NCc2ccccn2)cc1`, the max response is -2.86%.

Regarding `OC(CNCC1CCCO1)Cn1c2ccc(Br)cc2c2cc(Br)ccc21` (stereo not drawn), the max response was -6.3%.

As to `Cc1ccc(-c2c(C)n([O-])c3c([n+]2=O)CCC3)cc1`, the max response is 2.58%.

On to `Cc1nc(C(=O)NCc2ccccc2)sc1C1(C)CC(c2cccnc2)=NO1` (stereo not drawn), for which the max response was -3.23%.

As to `O=C(Cn1cnc2ccccc21)N/N=C/c1ccco1`, the max response is 7.5%.

In the case of `Cn1cnc(S(=O)(=O)Nc2ccc3c(c2)OCCO3)c1`, the max response was -2.48%.

For the molecule `CCNC(=O)COC(=O)CCNC(=O)c1cccc(C)c1`, the max response was 10.1%.

`Oc1ccccc1C=NC1CCCCC1N=Cc1ccccc1O` (stereo not drawn): the max response was 6.63%.

As to `NC(=O)c1ccc(NC(=O)COC(=O)c2ccc([N+](=O)[O-])cc2)cc1`, the max response was 0.779%.

`Cc1cccc(N(C(=O)c2csnn2)C(C(=O)NCc2ccccc2)c2ccncc2)c1` (stereo not drawn): the max response was -3.2%.

For `COCc1c(C(=O)N/N=C\c2cccnc2)nnn1-c1nonc1N`, the max response was -4.36%.

Take `S=c1[nH]nc(-c2ccco2)n1/N=C/c1ccccc1`: the max response was -1.31%.

In the case of `CC(=O)Nc1ccc(S(=O)(=O)N2CCC(C(=O)N[C@@H](Cc3ccccc3)C(=O)O)CC2)cc1`, the max response was 10.8%.

Consider `CCc1ccc(N2CC(C(=O)Nc3ccc(S(=O)(=O)Nc4nccs4)cc3)CC2=O)cc1` (stereo not drawn), for which the max response was -3.18%.

With `O=C(Nc1ccc2c(c1)CCC2)c1cccc(S(=O)(=O)Nc2ccccc2Cl)c1`, the max response was 8.91%.

For `COc1ccc(C(C(=O)NC2CCCCC2)N(C(=O)c2snc(C(N)=O)c2N)c2ccccc2OC)cc1` (stereo not drawn), the max response is -4.3%.

As for `COC(=O)C1=C(C(=O)c2ccc(C)cc2)C(c2ccccc2)n2nnnc2N1` (stereo not drawn), the max response was 2.04%.

Regarding `Cc1cc(C)n(C(=O)c2ccc(S(=O)(=O)N3CCCC3)cc2)n1`, the max response is -2.32%.

Regarding `Cc1cc(N2CCOCC2)nc2ccc(NC(=S)N3CCN(Cc4ccccc4)CC3)cc12`, the max response was 3.98%.

In the case of `CC(=O)N(Cc1cc(=O)[nH]c2ccccc12)c1ccc(C)cc1C`, the max response was -0.991%.

On to `COc1ccc(-c2nc3c(c(SCC(=O)Nc4ccc(C(=O)O)cc4)n2)Cc2ccccc2O3)cc1`, for which the max response is 12.1%.

Turning to `CCOC(=O)c1nc(-c2ccc3c(c2)OCO3)[nH]c1C`, the max response was 29% (active).
